Compounds with a hit are over-represented: about 8% of the library has one in this group of screens.
HCV inh: blocks hepatitis C virus; Huh7.5.1 HCVcc-Cre infection, luciferase reporter, 44 h; Potency, µM (series often up to 41.8 µM), hits mostly inhibitors; 340,000 tested, 3.4% active; AID 651820; active = well fitted inhibition curve with a large enough effect; inconclusive = small, poorly fitted or top-dose-only effect, or another doubt; inactive = no such curve, though single readings can be large or run the other way
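1,000 cells/well; 4 h culture; + compound; + HCVcc-Cre (~0.5 moi); 44 h; luciferase substrate, RT 15 min; read 15 sec.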
Marburg entry inh: Marburg virus entry inhibition; 300,000 tested, 1.8% active; Potency, µM (titrated, usually from 37.8 µM), actives largely listed as inhibitors; Marburg virus pseudotyped entry inhibition, cell reporter; calls by dose curve; tested in HEK293 cells
FMDV antiviral: blocks foot and mouth disease virus; FMDV antiviral cell-based qHTS; Potency, µM (highest dose often 57.9 µM), usual class: inhibitors; 410,000 tested, 1.2% active; AID 1159524; calls by dose curve; tested in HEK293T cells; also: read-out not given here; nearly all actives have a fitted effect of over 45% in size
HCMV antiviral: human cytomegalovirus inhibition | HFF cells, HCMV-luciferase reporter, 72 h; active compounds read low | activity change, negative = inhibition, % at 57.5 µM | 410,000 tested, 4.5% active; in the data active = activity change below about -60%; inconclusive = no clear call, values can overlap the other calls; inactive = above about -39%
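After 16 h attachment at 37C, HFF cells received test compound and HCMV-luciferase (1 PFU/cell); reporter luminescence read 72 h later, data normalized against buffer-only and known inhibitor Salinomycin.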
LASV entry inh: blocks Lassa virus binding to or entry into cells; Lassa virus pseudotype entry inhibition, cell reporter; Potency, µM (highest dose often 37.9 µM), most hits filed as inhibitors; 300,000 tested, 1.2% active; calls by dose curve; tested in HEK293 cells; also: nearly all actives have a fitted effect of over 50% in size
SARS PLpro yeast: blocks SARS-CoV papain-like protease in a yeast assay; Potency, µM (titrated, usually from 32.9 µM), most hits filed as activators; 330,000 tested, 0.19% active; AID 485353; S. cerevisiae expressing SARS-CoV PLpro, growth rescue; calls by dose curve; also: nearly all actives have a fitted effect of over 55% in size
Each line names hits and unclear results; the compound was inactive in the other large screens; ! = not confirmed by another sample.

CCN(CC)S(=O)(=O)c1cccc(NC(=O)CN(C)Cc2cccc(OC)c2)c1	HCV inh inconclusive, Marburg entry inh 23µM, FMDV antiviral inconclusive, HCMV antiviral inconclusive, LASV entry inh 11µM
CCOC(=O)N1CCN([C@@H]2OC(=O)c3ccccc32)CC1	none (no result: HCV inh, FMDV antiviral, HCMV antiviral, LASV entry inh, SARS PLpro yeast)
CN1/C(=C\C(=O)CSc2nnc(N)s2)C(C)(C)c2ccccc21	Marburg entry inh inconclusive, FMDV antiviral inconclusive, HCMV antiviral inconclusive, LASV entry inh inconclusive
Cc1c(NS(=O)(=O)c2ccc(Cl)c(C(=O)OCC(=O)NCc3ccco3)c2)c(=O)n(-c2ccccc2)n1C	LASV entry inh inconclusive
Cc1cc(N2CCC(C(=O)Nc3ccc(F)cc3C)CC2)n2nc(C)c(-c3ccc(Cl)cc3)c2n1	none (no result: HCV inh, SARS PLpro yeast)
Cc1ccc(C2=NN(S(=O)(=O)c3ccccc3)C(c3ccccc3O)C2)cc1 (stereo unspecified)	HCV inh 14µM, Marburg entry inh inconclusive, HCMV antiviral inconclusive, LASV entry inh inconclusive
CCCCOC(=O)CSC1=C(C#N)[C@H](c2ccc3c(c2)OCO3)CC(=O)N1	none (no result: HCV inh, FMDV antiviral, HCMV antiviral, LASV entry inh, SARS PLpro yeast)
CCCCc1c(-c2ccccc2OC)ncn1CCc1ccccc1	FMDV antiviral inconclusive (no result: HCV inh, Marburg entry inh, LASV entry inh, SARS PLpro yeast)
CSc1ncc(Cl)c(C(=O)Nc2ccc(C)c(C)c2)n1	HCV inh inconclusive (no result: Marburg entry inh, LASV entry inh)
Cc1cccc(C)c1NC(=O)CN(Cc1ccc(Br)cc1)S(=O)(=O)c1ccccc1	Marburg entry inh inconclusive (no result: HCV inh, SARS PLpro yeast)
Cc1cc(C)cc(NC(=O)Cn2c(=O)oc3cc(S(=O)(=O)N4CCC(C)CC4)ccc32)c1	HCMV antiviral -68 (no result: LASV entry inh)
O=C(N[C@H]1CC[C@@]23CCCN2C(=O)CCC[C@H]3[C@H]1Cc1ccccc1)c1cccc(Cl)c1	HCMV antiviral -65 (no result: HCV inh, Marburg entry inh, FMDV antiviral, LASV entry inh, SARS PLpro yeast)
C1CCN2C[C@H]3C[C@H](CN4CCCCC34)C2C1 (stereo partly specified)	none (no result: HCV inh, Marburg entry inh, HCMV antiviral, LASV entry inh, SARS PLpro yeast)
Cc1nn(-c2ccccc2)c2sc(C(=O)NC3CC3)cc12	HCV inh 13µM, LASV entry inh inconclusive
c1ccc(-c2nc3n(c2-c2ccc4c(c2)OCO4)CCC3)nc1	LASV entry inh 10µM (no result: HCV inh, Marburg entry inh, FMDV antiviral, HCMV antiviral, SARS PLpro yeast)
CC1=C(C(=O)OCc2ccc3c(c2)OCO3)C(c2ccccc2)NC(=O)N1 (stereo unspecified)	HCV inh inconclusive, Marburg entry inh inconclusive, HCMV antiviral -92, LASV entry inh inconclusive (no result: FMDV antiviral)
Cc1cc(C)c(NC(=O)COc2nc3ccccc3nc2C)c(C)c1	HCV inh 11µM, HCMV antiviral inconclusive
COC(=O)c1c(NC(=O)Cc2coc3ccc(C(C)C)cc23)sc2c1CCC2	Marburg entry inh inconclusive, LASV entry inh inconclusive (no result: HCV inh, SARS PLpro yeast)
COc1cccc(/C=C/C(=O)OCC(=O)Nc2ccccc2Sc2ccccc2)c1	HCMV antiviral -65
O=C(O)C1CCCCC1SC1=C([S+](=O)([O-])NC2CCCCC2)CCCC1 (stereo unspecified)	none (no result: HCV inh, FMDV antiviral, HCMV antiviral, LASV entry inh, SARS PLpro yeast)
COc1cc2c(cc1NC(=O)COC(=O)C1CC(=O)N(Cc3ccco3)C1)oc1ccccc12 (stereo unspecified)	HCV inh 4.5µM
Cc1ccccc1CN1C(=O)c2ccccc2S1(=O)=O	HCMV antiviral inconclusive
CC(C)COc1ccc(C(=O)N(Cc2ccc(N(C)C)cc2)Cc2ccco2)cc1	none (no result: HCV inh, SARS PLpro yeast)
O=C(NC1CCC(n2cc(C(=O)NC3CC3)nn2)CC1)C(=O)c1ccccc1 (stereo unspecified)	none (no result: HCV inh, Marburg entry inh, HCMV antiviral, LASV entry inh, SARS PLpro yeast)
Clc1ccc(-c2cc(C3CCNCC3)[nH]n2)cc1	HCV inh inconclusive, Marburg entry inh inconclusive
COc1ccc(C(=O)c2coc3ccc(OC(C)=O)cc23)cc1	HCV inh inconclusive, Marburg entry inh inconclusive, LASV entry inh inconclusive
C=CCN(c1nc(C)c(Br)c(OC)n1)S(=O)(=O)c1ccc(C)cc1	none (no result: Marburg entry inh, LASV entry inh)
OCCCn1c(C2CCCN2c2nc(-c3ccc(Cl)cc3)cs2)nc2cc(C(F)(F)F)ccc21 (stereo unspecified)	HCV inh inconclusive, HCMV antiviral -66 (no result: Marburg entry inh, LASV entry inh, SARS PLpro yeast)
Cc1cc(NC(=O)Nc2cccc(Cl)c2)n(-c2ccccn2)n1	HCV inh 11µM, Marburg entry inh inconclusive
Cc1cc[n+](CC[n+]2ccc(C)cc2)cc1	none (no result: Marburg entry inh, LASV entry inh)
Cc1ccc(NC(=O)c2cccc(S(=O)(=O)N(C)c3ccccc3)c2)cc1S(=O)(=O)N1CCOCC1	HCV inh 4µM, Marburg entry inh inconclusive, FMDV antiviral inconclusive, HCMV antiviral -70, LASV entry inh inconclusive
CCC1=NN(C(=O)c2cccc(Br)c2)C(O)(c2ccc(Br)cc2)C1 (stereo unspecified)	HCV inh 16µM, Marburg entry inh inconclusive, HCMV antiviral -71
